15 molecules from PubChem BioAssay (NCI) can be followed below.

Among the test systems are NCI-H23 lung; NCI-H226 lung; NCI-H322M lung; HOP-62 NSCLC; NCI-H460 lung; HOP-92 NSCLC; NCI-H522 lung; A549/ATCC NSCLC; 786-0 renal; COLO 205 colon.
Common to all, as to test: NCI-60 one-dose screen, 48 h (100 = growth as untreated, 0 = no growth, -100 = all killed)
Details in all cases: 10 µM unless noted

About 83,000 compounds went through this panel and 20% of them were active in at least one assay; those are over-represented in the sample as a whole.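 Treatment: one concentration, 48 hours, 96-well format. Scoring: percent growth, with anything below 10 considered active.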 Unmarked numbers belong to inactive results. Active and inactive are the calls of the source.

`CCCCCCCCCCCCCCCc1cc(O)ccc1[N+](=O)[O-]`: the growth is 79.6% in the assay with NCI-H23 lung; 96.9% with NCI-H226 lung; 100% with NCI-H322M lung; 96% with HOP-62 NSCLC; 102% with NCI-H460 lung; 59.9% in the assay with HOP-92 NSCLC. For the same molecule, the growth in the assay on NCI-H522 lung was 28%; in the assay on A549/ATCC NSCLC, 96.8%; in the assay on 786-0 renal it was 97.9%; in the assay on COLO 205 colon, 96%.

In the case of `COc1ccc2[nH]c(C(=O)OCc3ccc4cccc(O)c4n3)cc2c1`, the growth in the assay with NCI-H23 lung was -3.84% (active); in the assay with NCI-H226 lung, -68.1% (active); in the assay on NCI-H322M lung, 62.7%; in the assay on HOP-62 NSCLC it was 35%; in the assay on NCI-H460 lung, 7.31% (active); in the assay with HOP-92 NSCLC, -78.2% (active). Moreover, the growth in the assay with NCI-H522 lung was -66.9% (active); with A549/ATCC NSCLC, 21.2%; in the assay with 786-0 renal it was -76.1% (active); in the assay with COLO 205 colon it was -69.1% (active).

In the case of `CCCC(CCC)NCC(O)c1cc(-c2ccc(C(F)(F)F)cc2)nc(C(F)(F)F)c1` (stereo not given), the growth in the assay on NCI-H23 lung was -59.4% (active); with NCI-H226 lung, -69.5% (active); in the assay with NCI-H322M lung, 0.686% (active); in the assay on HOP-62 NSCLC, -64.8% (active); with NCI-H460 lung, -60.1% (active); in the assay on HOP-92 NSCLC, -71.5% (active). Besides, the growth with NCI-H522 lung was -77.5% (active); with A549/ATCC NSCLC, -59.6% (active); with 786-0 renal, -61.5% (active); with COLO 205 colon, -83.5% (active).

Consider `O=C(O)c1ccccc1N=Cc1ccccc1`, for which the growth in the assay on NCI-H23 lung is 98%; in the assay on NCI-H226 lung, 132%; with NCI-H322M lung, 120%; in the assay with HOP-62 NSCLC, 100%; in the assay on NCI-H460 lung it was 106%; with HOP-92 NSCLC, 90.2%. In addition, the growth in the assay on NCI-H522 lung is 101%; with A549/ATCC NSCLC, 102%; in the assay with 786-0 renal, 104%; in the assay with COLO 205 colon it was 105%.

Take `COc1cc(/C=C2\C(=O)Nc3ccc(N(C)C)cc32)cc(OC)c1OC`: the growth was 26.8% in the assay with NCI-H23 lung; 25.8% in the assay on NCI-H226 lung; 37.6% with NCI-H322M lung; 45.5% in the assay with HOP-62 NSCLC; 6.86% (active) with NCI-H460 lung; 33.2% in the assay with HOP-92 NSCLC. In addition, the growth in the assay with NCI-H522 lung was 23.8%; in the assay with A549/ATCC NSCLC it was -3.78% (active); in the assay with 786-0 renal, 28.4%; in the assay with COLO 205 colon, 28%.

Take `O=C(N=Nc1c(Cl)c(O)c2ccccc2c1O)C(=O)Nc1cccc(C(F)(F)F)c1`: the growth in the assay on NCI-H23 lung is 71.5%; in the assay on NCI-H226 lung, 88.5%; with NCI-H322M lung, 63.4%; with HOP-62 NSCLC it was 47.9%; in the assay with NCI-H460 lung it was 79.8%; in the assay on HOP-92 NSCLC, 79.2%. Moreover, the growth was 8.55% (active) in the assay on NCI-H522 lung, 87.1% in the assay with A549/ATCC NSCLC, 90.3% with 786-0 renal and 47.3% with COLO 205 colon.

In the case of `Clc1ccc(Nc2ncnc3c2sc2ncccc23)c(Cl)c1`, the growth with NCI-H23 lung was 14.9%; with NCI-H226 lung, 43.6%; with NCI-H322M lung, 45.1%; in the assay on HOP-62 NSCLC, 1.95% (active); in the assay with NCI-H460 lung, 10.1%; with HOP-92 NSCLC, 22.3%. In addition, the growth in the assay on NCI-H522 lung was 31.8%; with A549/ATCC NSCLC it was 26.8%; in the assay with 786-0 renal, 17.2%; with COLO 205 colon it was 27.6%.

Turning to `Cc1cc(C)c([O-])c(CN(C)CCN(C)Cc2cc(C)cc(C)c2[O-])c1.O=C([O-])c1cccc(C(=O)[O-])n1.[Ti+4]`, the growth in the assay with NCI-H23 lung was 10.4%; in the assay on NCI-H226 lung it was 31%; in the assay on NCI-H322M lung, 8.44% (active); with HOP-62 NSCLC, 12.5%; in the assay with NCI-H460 lung it was -68.7% (active); with HOP-92 NSCLC it was -53.1% (active). Further, the growth with NCI-H522 lung is -47% (active); with A549/ATCC NSCLC, 23.3%; in the assay with 786-0 renal, 11.9%; in the assay with COLO 205 colon it was 2.03% (active).

With `CCc1ccc2c(c1)N(CCO)C1=C(C(=O)OC1)C2c1cccc(Cl)c1` (stereo not given), the growth with NCI-H23 lung is 38.8%; in the assay on NCI-H226 lung it was 32.4%; in the assay on NCI-H322M lung it was 39.4%; with HOP-62 NSCLC, 31.7%; in the assay with NCI-H460 lung it was 10.8%; in the assay on HOP-92 NSCLC, 93.4%. Moreover, the growth with NCI-H522 lung was -22% (active); with A549/ATCC NSCLC it was 26.6%; with 786-0 renal it was 32.8%; in the assay on COLO 205 colon, 2.49% (active).

With `O=C(Nc1ccccc1Cl)Oc1ccc2ccccc2c1`, the growth in the assay with NCI-H23 lung was 91.3%; with NCI-H226 lung, 88.2%; in the assay on NCI-H322M lung it was 109%; with HOP-62 NSCLC, 92.9%; with NCI-H460 lung it was 102%; with HOP-92 NSCLC, 101%. Further, the growth was 79.6% in the assay with NCI-H522 lung, 94.9% in the assay on A549/ATCC NSCLC, 90.9% in the assay with 786-0 renal and 118% in the assay with COLO 205 colon.

Turning to `COc1ccc(/C(=C\c2cc(OC)c(OC)c(OC)c2)C(=O)Nc2nc3ccc(Cl)cc3s2)cc1`, the growth in the assay on NCI-H23 lung was 94.4%; in the assay with NCI-H226 lung, 83.2%; in the assay on NCI-H322M lung, 82.5%; in the assay on HOP-62 NSCLC it was 94.9%; with NCI-H460 lung, 117%; in the assay on HOP-92 NSCLC it was 86.8%. Moreover, the growth was 74.9% in the assay on NCI-H522 lung, 81% with A549/ATCC NSCLC, 91.3% in the assay on 786-0 renal and 108% in the assay with COLO 205 colon.

In the case of `CC(C)COC(=O)NC(C)(C)C`, the growth was 101% with NCI-H23 lung; 104% with NCI-H226 lung; 100% in the assay on NCI-H322M lung; 107% in the assay with HOP-62 NSCLC; 107% in the assay with NCI-H460 lung; 98.9% in the assay with HOP-92 NSCLC. Further, the growth was 71.5% with NCI-H522 lung, 101% in the assay on A549/ATCC NSCLC, 98.1% in the assay on 786-0 renal and 106% with COLO 205 colon.

Consider `CCCCCCCCCCCCCCC(C(=O)OCC)C(=O)OCC`, for which the growth in the assay on NCI-H23 lung is 105%; in the assay on NCI-H226 lung, 93.3%; in the assay with NCI-H322M lung, 104%; in the assay with HOP-62 NSCLC, 105%; in the assay with NCI-H460 lung, 109%; with HOP-92 NSCLC, 105%. Also, the growth in the assay with NCI-H522 lung is 92.6%; with A549/ATCC NSCLC, 109%; in the assay with 786-0 renal, 115%; in the assay on COLO 205 colon, 115%.

Regarding `O=C(Cn1nncc1CN1C(=O)CSC1=O)Nc1ccc(F)cc1`, the growth in the assay on NCI-H23 lung is 97.3%; in the assay with NCI-H226 lung it was 95.7%; in the assay with NCI-H322M lung it was 102%; in the assay with HOP-62 NSCLC, 97.2%; in the assay with NCI-H460 lung it was 103%; with HOP-92 NSCLC it was 104%. Besides, the growth with NCI-H522 lung is 93.5%; in the assay on A549/ATCC NSCLC it was 102%; in the assay on 786-0 renal, 102%; in the assay with COLO 205 colon it was 107%.

With `COc1ccc(Br)c2ccccc12`, the growth was 109% in the assay on NCI-H23 lung; 106% with NCI-H226 lung; 117% with NCI-H322M lung; 103% in the assay with HOP-62 NSCLC; 114% in the assay with NCI-H460 lung; 93.9% in the assay on HOP-92 NSCLC. Besides, the growth with NCI-H522 lung was 97.9%; with A549/ATCC NSCLC it was 104%; in the assay on 786-0 renal, 115%; with COLO 205 colon, 120%.
